Read-out in experiment [1]: Urokinase-type plasminogen activator receptor (uPAR), PLAUR (gene 5329)
Nature of the experiment: BSK_4H_uPAR: BioMAP Diversity Plus: 4H Assay for Urokinase-type plasminogen activator receptor (uPAR) Biomarker Activity (AID 2283030). Conditions: primary human endothelial cells (HUVEC); actives raise or lower the signal. In outline: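 Primary human umbilical vein endothelial cells were exposed to chemical for 24 h before cell-surface uPAR was quantified by ELISA. Activity was fitted bidirectionally against the DMSO negative control baseline.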

Read-out in experiment [2]: Vascular endothelial growth factor receptor 2 (Homo sapiens) (UniProt P35968)
The experiment in a line: BSK_4H_VEGFRII: BioMAP Diversity Plus: 4H Assay for Vascular endothelial growth factor receptor 2 (VEGFR2) Biomarker Activity (AID 2283031).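 On AC50: cell-surface VEGFR2 protein level quantified by ELISA.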 Conditions: primary human endothelial cells (HUVEC); actives raise or lower the signal. In a few lines: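 Primary human umbilical vein endothelial cells in the BioMAP 4H system were dosed with test chemical, and 24 h later VEGFRII was measured by ELISA. Activity was fitted bidirectionally against DMSO as negative control and baseline.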

Read-out in experiment [3]: Vascular cell adhesion molecule 1 (VCAM1), VCAM1 (gene 7412)
The experiment in a line: BSK_4H_VCAM1: BioMAP Diversity Plus: 4H Assay for Vascular cell adhesion molecule 1 (VCAM1) Biomarker Activity (AID 2283033).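 On outcome: cell-surface VCAM-1 protein measured by ELISA.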 Conditions: primary human endothelial cells (HUVEC); actives raise or lower the signal. In outline:
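HUVEC, 24 h post-dose; VCAM-1 by ELISA. Bidirectional curve fit vs DMSO baseline. Parallel SRB total-protein stain (0.1% SRB after 10% TCA fixation, 560 nm) for cytotoxicity.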

Read-out in experiment [4]: Interferon-gamma inducible Protein 10 (IP10), CXCL10 (gene 3627)
Nature of the experiment: BSK_BE3C_IP10: BioMAP Diversity Plus: BE3C Assay for Interferon-gamma inducible Protein 10 (IP10) Biomarker Activity (AID 2283034). Conditions: primary human bronchial epithelial cells; actives raise or lower the signal. In outline: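 ELISA readout of IP-10 in BE3C system: primary human bronchial epithelial cells, 24 h post-dosing; bidirectional curve fit vs DMSO baseline.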

Read-out in experiment [5]: Monokine induced gamma interferon (MIG), CXCL9 (gene 4283)
Nature of the experiment: BSK_BE3C_MIG: BioMAP Diversity Plus: BE3C Assay for Monokine induced gamma interferon (MIG) Biomarker Activity (AID 2283035).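 On outcome: MIG protein measured by ELISA in BE3C cultures after 24 h of dosing.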 The following applies: primary human bronchial epithelial cells; actives raise or lower the signal. In a few lines: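 Dose cells (human primary bronchial epithelial), incubate 24 h, quantify MIG by ELISA, then fit concentration–response in both directions relative to DMSO control.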

Read-out in experiment [6]: Transforming growth factor beta 1 (TGFb1), TGFB1 (gene 7040)
The experiment in a line: BSK_BE3C_TGFb1: BioMAP Diversity Plus: BE3C Assay for Transforming growth factor beta 1 (TGFb1) Biomarker Activity (AID 2283036;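 on outcome: TGF-b1 protein level measured by ELISA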). The following applies: primary human bronchial epithelial cells; actives raise or lower the signal. In a few lines: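 Read-out: ELISA for TGF-b1 in primary human bronchial epithelial cultures, 24 h post-dose. Bidirectional curve fitting vs DMSO control; gain or loss of signal both scored.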

Read-out in experiment [7]: Plasminogen activator inhibitor-1 (PAI1), SERPINE1 (gene 5054)
Nature of the experiment: BSK_BE3C_PAI1: BioMAP Diversity Plus: BE3C Assay for Plasminogen activator inhibitor-1 (PAI1) Biomarker Activity (AID 2283037). Conditions: primary human bronchial epithelial cells; actives raise or lower the signal. In a few lines: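 ELISA read-out of PAI-1 from human bronchial epithelial primary cells, 24 h post-dosing; bidirectional curve fit vs DMSO baseline, gain or loss of signal scored.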

Read-out in experiment [8]: urokinase plasminogen activator (uPA), PLAU (gene 5328)
The experiment in a line: BSK_BE3C_uPA: BioMAP Diversity Plus: BE3C Assay for urokinase plasminogen activator (uPA) Biomarker Activity (AID 2283038).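 On outcome: uPA protein level quantified by ELISA in cell cultures; uPA read one day after compound addition.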 Conditions: primary human bronchial epithelial cells; actives raise or lower the signal. In a few lines: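 Human primary bronchial epithelial cells were exposed to chemical for 24 h, then uPA levels were measured by ELISA. Responses were fitted bidirectionally against DMSO as negative control and baseline. Parallel SRB staining of total protein gauged overt cytotoxicity.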

Read-out in experiment [9]: Urokinase-type plasminogen activator receptor (uPAR), PLAUR (gene 5329)
The experiment in a line: BSK_BE3C_uPAR: BioMAP Diversity Plus: BE3C Assay for Urokinase-type plasminogen activator receptor (uPAR) Biomarker Activity (AID 2283039).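 On outcome: cells exposed to compound for one day before measurement.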 The following applies: primary human bronchial epithelial cells; actives raise or lower the signal. In a few lines: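 ELISA readout of uPAR on human lung primary bronchial epithelial cells, 24 h post-dosing. Bidirectional curve fit relative to DMSO vehicle baseline; gain or loss of signal both scored.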

Read-out in experiment [10]: Interleukin-6 (IL6), IL6 (gene 3569)
Nature of the experiment: BSK_CASM3C_IL6: BioMAP Diversity Plus: CASM3C Assay for Interleukin-6 (IL6) Biomarker Activity for (AID 2283040). The following applies: primary human coronary artery smooth muscle cells; actives raise or lower the signal.

Read-out in experiment [11]: Tissue plasminogen activator (tPA), PLAT (gene 5327)
Nature of the experiment: BSK_BE3C_tPA: BioMAP Diversity Plus: BE3C Assay for Tissue plasminogen activator (tPA) Biomarker Activity (AID 2283041).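 On outcome: tPA level quantified by ELISA one day after compound addition.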 Conditions: primary human bronchial epithelial cells; actives raise or lower the signal. In a few lines:
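ELISA read-out of tPA on human primary bronchial epithelial cells, 24 h post-dosing; bidirectional fit vs DMSO negative control/baseline.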

Read-out in experiment [12]: Interleukin-8 (IL8), CXCL8 (gene 3576)
The experiment in a line: BSK_CASM3C_IL8: BioMAP Diversity Plus: CASM3C Assay for Interleukin-8 (IL8) Biomarker Activity (AID 2283042).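 Further: IL-8 protein level quantified by ELISA.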 The following applies: primary human coronary artery smooth muscle cells; actives raise or lower the signal.

Read-out in experiment [13]: Human Leukocyte Antigen - DR isotype (HLADR), HLA-DRA (gene 3122)
The experiment in a line: BSK_CASM3C_HLADR: BioMAP Diversity Plus: CASM3C Assay for Human Leukocyte Antigen - DR isotype (HLADR) Biomarker Activity (AID 2283043).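 Further: cell-surface HLA-DR protein level quantified by ELISA.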 Conditions: primary human coronary artery smooth muscle cells; actives raise or lower the signal.

Read-out in experiment [14]: Macrophage colony-stimulating factor (MCSF), CSF1 (gene 1435)
The experiment in a line: BSK_CASM3C_MCSF: BioMAP Diversity Plus: CASM3C Assay for Macrophage colony-stimulating factor (MCSF) Biomarker Activity (AID 2283044).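 Further: M-CSF protein amount quantified by ELISA after 24 h exposure.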 Conditions: primary human coronary artery smooth muscle cells; actives raise or lower the signal.

Read-out in experiment [15]: Low-density lipoprotein receptor (LDLR), LDLR (gene 3949)
Nature of the experiment: BSK_CASM3C_LDLR: BioMAP Diversity Plus: CASM3C Assay for Low-density lipoprotein receptor (LDLR) Biomarker Activity (AID 2283045).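 Further: LDLR protein level on the cell surface quantified by ELISA.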 The following applies: primary human coronary artery smooth muscle cells; actives raise or lower the signal.

Read-out in experiment [16]: Monocyte Chemoattractant Protein-1 (MCP1), CCL2 (gene 6347)
The experiment in a line: BSK_CASM3C_MCP1: BioMAP Diversity Plus: CASM3C Assay for Monocyte Chemoattractant Protein-1 (MCP1) Biomarker Activity (AID 2283046).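 Further: MCP-1 level quantified by ELISA 24 h after dosing.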 The following applies: primary human coronary artery smooth muscle cells; actives raise or lower the signal.

Experiment [17] is described as follows: BSK_CASM3C_Proliferation: Cell Proliferation Assessment in the BioMAP Diversity Plus: CASM3C Assay (AID 2283047).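 Further: sulforhodamine B total protein stain as relative cell number at 560 nm; sub-confluent cells exposed 48 h before staining; fitted both ways against DMSO so gain or loss of cell number.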 The following applies: primary human coronary artery smooth muscle cells.
Read-out in experiment [18]: Monokine induced gamma interferon (MIG), CXCL9 (gene 4283)
The experiment in a line: BSK_CASM3C_MIG: BioMAP Diversity Plus: CASM3C Assay for Monokine induced gamma interferon (MIG) Biomarker Activity (AID 2283048). The following applies: primary human coronary artery smooth muscle cells; actives raise or lower the signal.

Read-out in experiment [19]: serum amyloid A (SAA), SAA1 (gene 6288)
Nature of the experiment: BSK_CASM3C_SAA: BioMAP Diversity Plus: CASM3C Assay for serum amyloid A (SAA) Biomarker Activity (AID 2283049).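 Further: SAA protein level quantified by ELISA.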 Conditions: primary human coronary artery smooth muscle cells; actives raise or lower the signal.

The structures appear in SMILES notation. Calls of active or inactive are those of the source. How the source made its calls: active means hit-call score of the fitted dose curve at least 0.9, where 1 is the maximum; inactive means score below 0.9.

For `CCC1(c2ccccc2)C(=O)N=C(O)NC1=O` (stereo not drawn), the outcome in [1], in experiment [2], in [3], in experiment [4], in experiment [5] and in [6] was inactive. Besides, the outcome in experiment [7], in experiment [8], in [9], in [10], in experiment [11] and in experiment [12] was inactive. The result in experiment [13], in experiment [14], in experiment [15], in experiment [16], in [17] and in [18] was inactive. The result in experiment [19] was inactive.
Regarding `CCOP(=S)(OCC)SCSc1ccc(Cl)cc1`, the result in experiment [1], in experiment [2], in experiment [4], in experiment [5], in experiment [6] and in [7] was inactive. In addition, the outcome in experiment [8], in [9], in experiment [10], in experiment [11], in [12] and in experiment [13] was inactive. Moreover, the result in experiment [14], in [15], in experiment [17], in [18] and in experiment [19] was inactive. For the same compound, the values for the AC50 in experiment [3] and in experiment [16] were 6.58 µM (active) and 0.272 µM (active), respectively.
Consider `O=C(O)C(Cl)Cl`, for which the outcome in [1], in experiment [2], in experiment [3], in [4], in experiment [5] and in [6] was inactive. The result in experiment [7], in experiment [8], in [9], in experiment [10], in experiment [11] and in experiment [12] was inactive. Further, the result in experiment [13], in [14], in experiment [15], in experiment [16], in experiment [17] and in experiment [18] was inactive. The outcome in experiment [19] was inactive.
As to `C=CC(=O)OCC(CC)(COC(=O)C=C)COC(=O)C=C`, the AC50 (commonly the concentration at which the activity in the assay is half-maximal) in experiment [1] is 4.07 µM (active); in experiment [2] it was 5.14 µM (active); in experiment [3], 2.45 µM (active); in [4], 4.45 µM (active); in experiment [5] it was 9.44 µM (active); in experiment [6], 6.86 µM (active). The AC50 in [7] is 10.5 µM (active); in [8], 4.96 µM (active); in experiment [9], 7.24 µM (active); in [10] it was 2.11 µM (active); in experiment [11], 5.46 µM (active); in [12], 6.3 µM (active). Besides, the half-maximal activity concentration (AC50) is 1.46 µM (active) in experiment [13]; 1.98 µM (active) in experiment [14]; 2.54 µM (active) in experiment [16]; 2.84 µM (active) in [17]; 2.82 µM (active) in experiment [18]; 0.624 µM (active) in experiment [19]. Also, the outcome in experiment [15] was inactive.
Take `O=S1(=O)OCC2C(CO1)C1(Cl)C(Cl)=C(Cl)C2(Cl)C1(Cl)Cl` (stereo not drawn): the concentration at half-maximal activity (AC50) is 9.1 µM (active) in experiment [1]; 20 µM (active) in experiment [3]; 32.7 µM (active) in [13]; 7.85 µM (active) in experiment [14]; 20 µM (active) in [17]; 23.2 µM (active) in experiment [19]. Further, the outcome in [2], in [4], in [5], in experiment [6], in [7] and in experiment [8] was inactive. In addition, the result in [9], in experiment [10], in experiment [11], in [12], in [15] and in experiment [16] was inactive. Also, in [18], the result was inactive.
Take `COC(=O)C(F)(F)C(F)(F)OC(F)(C(F)(F)F)C(F)(F)OC(F)=C(F)F` (stereo not drawn): the outcome in experiment [1], in [2], in [3], in experiment [4], in experiment [5] and in experiment [7] was inactive. The outcome in experiment [8], in experiment [9], in experiment [10], in [11], in experiment [12] and in experiment [13] was inactive. Moreover, the outcome in [14], in [15], in experiment [16], in experiment [17], in experiment [18] and in experiment [19] was inactive.
